Data published in PubChem BioAssay (EPA / NIEHS).
Calls of active or inactive are those of the source. Rule for the calls: active = hit-call score of the fitted dose curve at least 0.9, where 1 is the maximum; inactive = score below 0.9.

Experiments:
Settings in all cases: mRNA level, 48 h; actives raise or lower the signal
[1] = read-out: Heat shock 70 kDa protein 1 (HSPA1A), gene 3303; assay: LTEA_HepaRG_HSPA1A: Life Technologies and Expression Analysis (LTEA) Assay for Heat shock 70 kDa protein 1 (HSPA1A) using HepaRG (AID 2283502)
How it was run: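 HSPA1A induction in human HepaRG liver cells is measured after 48 h of chemical treatment (100 uM maximum, 0.5% DMSO vehicle). Expression comes from qRT-PCR normalized to endogenous controls.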

[2] = read-out: Hypoxia-inducible factor 1-alpha (Homo sapiens) (UniProt Q16665); assay: LTEA_HepaRG_HIF1A: Life Technologies and Expression Analysis (LTEA) Assay for Hypoxia-inducible factor 1 (HIF1A) Trancription factor using HepaRG (AID 2283503)
How it was run: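 HepaRG, 48 h exposure, 8-pt half-log series from 100 uM, 0.5% DMSO vehicle, duplicates. Readout: HIF1A transcript by qRT-PCR (Fluidigm array), housekeeping-normalised. Bidirectional curve fit vs DMSO baseline.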

[3] = read-out: 3-Hydroxy-3-Methylglutaryl-CoA Synthase 2 (HMGCS2), HMGCS2 (gene 3158); assay: LTEA_HepaRG_HMGCS2: Life Technologies and Expression Analysis (LTEA) Assay for 3-Hydroxy-3-Methylglutaryl-CoA Synthase 2 (HMGCS2) using HepaRG (AID 2283504)
How it was run: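 HepaRG, plated 48 h then switched to serum-free induction media; cmpd 8-pt, max 100 uM, 1/2-log, 0.5% DMSO, n=2, 48 h. HMGCS2 mRNA by Fluidigm TaqMan qRT-PCR, ACTB/GAPDH/POLR2A norm; bidirectional fit vs DMSO.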

[4] = read-out: HGF (gene 3082); assay: LTEA_HepaRG_HGF: Life Technologies and Expression Analysis (LTEA) Assay for Hepatocyte Growth Facto (HGF) using HepaRG (AID 2283505)
How it was run: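 Read-out is HGF transcript level by qRT-PCR, normalized to three housekeeping genes, fitted bidirectionally against 0.5% DMSO vehicle. Human HepaRG cells received test chemicals for 48 h at up to 100 uM.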

[5] = read-out: Insulin Like Growth Factor 1 (IGF1), IGF1 (gene 3479); assay: LTEA_HepaRG_IGF1: Life Technologies and Expression Analysis (LTEA) Assay for Insulin Like Growth Factor 1 (IGF1) using HepaRG (AID 2283506)
How it was run: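 Using human HepaRG liver cells, IGF1 transcript induction or suppression is measured 48 h after dosing across eight concentrations capped at 100 uM. Values derive from bidirectional concentration-response fitting with DMSO as baseline.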

[6] = read-out: Intercellular Adhesion Molecule 1 (ICAM1), ICAM1 (gene 3383); assay: LTEA_HepaRG_ICAM1: Life Technologies and Expression Analysis (LTEA) Assay for Intercellular Adhesion Molecule 1 (ICAM1) using HepaRG (AID 2283507)
How it was run: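 Readout is qRT-PCR mRNA level, normalized to three housekeeping genes and fitted bidirectionally against 0.5% DMSO vehicle. Human HepaRG cultures received compound for 48 h, top concentration 100 uM with half-log dilutions.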

[7] = read-out: Insulin-like growth factor-binding protein 1 (IGFBP1), IGFBP1 (gene 3484); assay: LTEA_HepaRG_IGFBP1: Life Technologies and Expression Analysis (LTEA) Assay for Insulin-like growth factor-binding protein 1 (IGFBP1) using HepaRG (AID 2283508)
How it was run: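 Thawed HepaRG cells are plated for 48 h, switched to serum-free induction medium, then dosed in duplicate for another 48 h (100 uM top, half-log steps). Lysates in RLT go to qRT-PCR, and gain or loss of signal is fitted relative to vehicle.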

[8] = read-out: Interleukin 6 (IL6), IL6 (gene 3569); assay: LTEA_HepaRG_IL6: Life Technologies and Expression Analysis (LTEA) Assay for Interleukin 6 (IL6) using HepaRG (AID 2283509)
How it was run: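 Differentiated human HepaRG cells, plated 48 h then switched to serum-free induction medium, were exposed in duplicate for 48 h to eight half-log concentrations up to 100 uM in 0.5% DMSO. IL6 mRNA measured by qRT-PCR, normalized to ACTB/GAPDH/POLR2A.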

[9] = read-out: Interleukin 6 Receptor (IL6R), IL6R (gene 3570); assay: LTEA_HepaRG_IL6R: Life Technologies and Expression Analysis (LTEA) Assay for Interleukin 6 Receptor (IL6R) using HepaRG (AID 2283510);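 for AC50: TaqMan qRT-PCR signal normalized to ACTB GAPDH and POLR2A housekeeping genes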
How it was run: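 Concentration-response in human liver HepaRG cells: eight concentrations from 100 uM downward by half-logs, 48 h exposure, 0.5% DMSO vehicle. IL6R mRNA change measured by qRT-PCR and fitted in both directions relative to vehicle.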

[10] = read-out: Potassium channel subfamily K member 1 (KCNK1), KCNK1 (gene 3775); assay: LTEA_HepaRG_KCNK1: Life Technologies and Expression Analysis (LTEA) Assay for Potassium channel subfamily K member 1 (KCNK1) using HepaRG (AID 2283511)
How it was run: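 Differentiated human HepaRG cells in serum-free induction medium were exposed in duplicate for 48 h to 8 half-log concentrations up to 100 uM in 0.5% DMSO. KCNK1 mRNA was measured by TaqMan qRT-PCR, normalized to ACTB, GAPDH and POLR2A, and fitted bidirectionally versus DMSO.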

[11] = read-out: Keratin 19 (KRT19), KRT19 (gene 3880); assay: LTEA_HepaRG_KRT19: Life Technologies and Expression Analysis (LTEA) Assay for Keratin 19 (KRT19) using HepaRG (AID 2283512)
How it was run: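 KRT19 transcript levels, measured by Fluidigm qRT-PCR against three housekeeping genes, are fitted for gain or loss of signal relative to DMSO. Human HepaRG cells receive test chemicals (top 100 uM, half-log steps, 0.5% DMSO) for 48 hours.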

[12] = read-out: JUN Transcription Factor, JUN (gene 3725); assay: LTEA_HepaRG_JUN: Life Technologies and Expression Analysis (LTEA) Assay for JUN Transcription Factor using HepaRG (AID 2283513)
How it was run: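 Human HepaRG liver cells receive test chemicals in 0.5% DMSO for 48 h across an eight-point range topping at 100 uM. Expression changes in JUN are scored in both directions against the DMSO vehicle.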

[13] = read-out: Lipase C (LIPC), LIPC (gene 3990); assay: LTEA_HepaRG_LIPC: Life Technologies and Expression Analysis (LTEA) Assay for Lipase C (LIPC) using HepaRG (AID 2283514)
How it was run: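 Differentiated human HepaRG cells in serum-free induction medium were exposed in duplicate for 48 h to eight concentrations (top 100 uM, half-log steps, 0.5% DMSO). LIPC mRNA was quantified by TaqMan qRT-PCR, normalized to ACTB, GAPDH and POLR2A, with bidirectional fitting versus DMSO.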

[14] = read-out: Lipoprotein lipase (LPL), LPL (gene 4023); assay: LTEA_HepaRG_LPL: Life Technologies and Expression Analysis (LTEA) Assay for Lipoprotein lipase (LPL) using HepaRG (AID 2283515)
How it was run: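 Differentiated human HepaRG cells in serum-free induction medium were exposed in duplicate for 48 h to eight half-log concentrations (top 100 uM) in 0.5% DMSO. LPL mRNA was quantified by TaqMan qRT-PCR, normalized to ACTB, GAPDH and POLR2A.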

[15] = read-out: MicroRNA 122 (MIR122), gene 406906; assay: LTEA_HepaRG_MIR122: Life Technologies and Expression Analysis (LTEA) Assay for MicroRNA 122 (MIR122) using HepaRG (AID 2283516); note: the transcript read is the microRNA miR-122
How it was run: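 HepaRG, 48 h exposure, 8-pt half-log from 100 uM, 0.5% DMSO; TaqMan qRT-PCR; bidirectional fit vs DMSO.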

[16] = read-out: matrix metalloproteinase-10 (MMP10), MMP10 (gene 4319); assay: LTEA_HepaRG_MMP10: Life Technologies and Expression Analysis (LTEA) Assay for matrix metalloproteinase-10 (MMP10) using HepaRG (AID 2283517)
How it was run: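 HepaRG, collagen I, ~100,000 cells/well; serum-free induction medium; 48 h exposure, duplicate, 8-pt half-log to 100 uM, 0.5% DMSO. Readout: TaqMan qRT-PCR, normalized to ACTB/GAPDH/POLR2A; bidirectional fit vs DMSO.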

[17] = read-out: MYC, MYC (gene 4609); assay: LTEA_HepaRG_MYC: Life Technologies and Expression Analysis (LTEA) Assay for MYC using HepaRG (AID 2283518)
How it was run: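 HepaRG, ~100,000 cells/well, collagen I; 48 h plating; serum-free induction medium; 48 h dosing, duplicate, 100 uM top, half-log, 0.5% DMSO; total RNA → qRT-PCR MYC; gain/loss fit vs DMSO.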

[18] = read-out: matrix metalloproteinase-3 (MMP3), MMP3 (gene 4314); assay: LTEA_HepaRG_MMP3: Life Technologies and Expression Analysis (LTEA) Assay for matrix metalloproteinase-3 (MMP3) using HepaRG (AID 2283519)
How it was run: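 Differentiated human HepaRG cells, plated 48 h on collagen I, were exposed in duplicate for 48 h in serum-free induction medium to eight half-log concentrations up to 100 uM in 0.5% DMSO. MMP3 mRNA was quantified by TaqMan qRT-PCR, normalised to ACTB, GAPDH and POLR2A.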

[19] = read-out: Paternally Expressed 10 (PEG10), PEG10 (gene 23089); assay: LTEA_HepaRG_PEG10: Life Technologies and Expression Analysis (LTEA) Assay for Paternally Expressed 10 (PEG10) using HepaRG (AID 2283520);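 for AC50: PEG10 transcript by qRT-PCR normalised to ACTB GAPDH and POLR2A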
How it was run: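 Chemicals tested on HepaRG cells for 48 h, highest concentration 100 uM. PEG10 expression assessed by qRT-PCR relative to DMSO control.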

[20] = read-out: Nuclear factor NF-kappa-B p105 subunit (Homo sapiens) (UniProt P19838); assay: LTEA_HepaRG_NFKB1: Life Technologies and Expression Analysis (LTEA) Assay for Nuclear Factor Kappa B Subunit 1 (NFKB1) using HepaRG (AID 2283521)
How it was run: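 Differentiated human HepaRG cells were exposed for 48 h in serum-free induction medium to eight concentrations (top 100 uM, half-log steps, 0.5% DMSO), in duplicate. NFKB1 mRNA was measured by TaqMan qRT-PCR, normalized to ACTB/GAPDH/POLR2A, and fitted bidirectionally against DMSO.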

Measured: AC50

Sequence of Nuclear factor NF-kappa-B p105 subunit (Homo sapiens) (P19838 whole entry, looked up): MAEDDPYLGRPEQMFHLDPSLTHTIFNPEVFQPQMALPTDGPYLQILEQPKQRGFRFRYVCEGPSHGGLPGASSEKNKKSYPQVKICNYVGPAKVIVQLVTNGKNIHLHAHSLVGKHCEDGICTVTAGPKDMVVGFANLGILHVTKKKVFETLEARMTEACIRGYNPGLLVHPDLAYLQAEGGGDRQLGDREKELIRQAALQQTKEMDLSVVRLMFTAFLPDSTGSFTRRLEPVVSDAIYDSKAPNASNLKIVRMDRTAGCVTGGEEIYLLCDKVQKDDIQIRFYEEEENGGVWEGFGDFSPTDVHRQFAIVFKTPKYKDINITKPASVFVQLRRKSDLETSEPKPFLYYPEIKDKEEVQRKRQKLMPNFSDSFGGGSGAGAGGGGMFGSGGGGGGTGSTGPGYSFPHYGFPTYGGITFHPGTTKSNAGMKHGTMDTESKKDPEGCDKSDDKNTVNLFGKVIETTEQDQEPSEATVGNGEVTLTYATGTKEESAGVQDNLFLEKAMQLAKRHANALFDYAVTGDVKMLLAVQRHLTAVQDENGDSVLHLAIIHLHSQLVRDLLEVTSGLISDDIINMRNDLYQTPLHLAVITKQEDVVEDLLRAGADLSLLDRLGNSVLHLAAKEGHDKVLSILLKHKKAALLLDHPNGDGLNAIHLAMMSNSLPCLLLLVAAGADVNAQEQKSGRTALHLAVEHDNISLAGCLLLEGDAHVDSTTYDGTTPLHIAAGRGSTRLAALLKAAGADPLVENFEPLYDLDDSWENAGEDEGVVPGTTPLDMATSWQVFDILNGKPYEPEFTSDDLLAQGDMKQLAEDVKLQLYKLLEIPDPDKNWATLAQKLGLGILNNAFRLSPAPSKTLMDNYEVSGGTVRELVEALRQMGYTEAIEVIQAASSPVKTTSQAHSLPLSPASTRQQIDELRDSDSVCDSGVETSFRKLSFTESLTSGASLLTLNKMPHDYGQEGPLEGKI
Sequence of Hypoxia-inducible factor 1-alpha (Homo sapiens) (Q16665 whole entry, looked up): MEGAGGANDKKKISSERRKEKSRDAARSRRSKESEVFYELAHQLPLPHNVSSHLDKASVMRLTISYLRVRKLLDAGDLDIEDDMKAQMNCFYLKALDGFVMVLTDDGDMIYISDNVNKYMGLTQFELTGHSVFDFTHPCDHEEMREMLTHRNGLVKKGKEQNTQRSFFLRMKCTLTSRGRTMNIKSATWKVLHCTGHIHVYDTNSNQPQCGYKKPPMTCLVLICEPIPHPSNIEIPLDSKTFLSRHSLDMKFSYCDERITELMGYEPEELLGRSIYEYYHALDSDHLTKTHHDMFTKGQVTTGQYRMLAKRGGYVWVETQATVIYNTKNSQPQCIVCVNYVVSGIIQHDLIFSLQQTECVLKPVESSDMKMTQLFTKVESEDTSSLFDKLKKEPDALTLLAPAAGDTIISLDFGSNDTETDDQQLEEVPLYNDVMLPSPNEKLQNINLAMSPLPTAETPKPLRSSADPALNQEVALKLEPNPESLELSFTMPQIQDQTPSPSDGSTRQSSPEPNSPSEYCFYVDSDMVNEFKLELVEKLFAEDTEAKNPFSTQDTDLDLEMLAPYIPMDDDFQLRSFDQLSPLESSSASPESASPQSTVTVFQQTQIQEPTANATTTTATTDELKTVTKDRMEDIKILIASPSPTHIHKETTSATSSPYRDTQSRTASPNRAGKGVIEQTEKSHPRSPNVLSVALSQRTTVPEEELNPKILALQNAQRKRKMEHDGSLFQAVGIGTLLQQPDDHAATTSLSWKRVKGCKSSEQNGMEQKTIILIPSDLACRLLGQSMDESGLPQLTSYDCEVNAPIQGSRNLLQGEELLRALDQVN

CCCCCc1ccc(N)cc1
inactive: all assays above

O=CCCCC=O
not listed: [16]
inactive: all other assays above

CC/C(=C(/CC)c1ccc(O)cc1)c1ccc(O)cc1
active: [1] 75.8 µM | [2] 85.7 µM | [4] 23.6 µM | [7] 66.6 µM | [8] 93 µM | [9] 78.5 µM | [11] 9.92 µM | [12] 79.2 µM | [14] 83.9 µM | [16] 86.9 µM | [19] 67.1 µM
inactive: [3] | [5] | [6] | [10] | [13] | [15] | [17] | [18]

CCN(CC)C(=O)c1cc(S(=O)(=O)Cc2ccccc2)c(N2CCC(c3ccccc3)CC2)cc1N(CC)CCN(C)C
active: [1] 24.5 µM | [3] 35.5 µM | [6] 19 µM | [7] 32.2 µM | [8] 36.3 µM | [12] 30.4 µM | [14] 31.6 µM | [15] 30.5 µM | [20] 28.1 µM
not listed: [16]
inactive: all other assays above

O=C(O)Cn1c(=O)n(Cc2ccc(Br)cc2F)c(=O)c2ccc(Cl)cc21
active: [11] 50 µM | [14] 9.92 µM
inactive: all other assays above

CCCOC(=O)c1cc(O)c(O)c(O)c1
active: [3] 50 µM | [5] 11.4 µM
not listed: [6] | [15] | [16] | [20]
inactive: all other assays above
